Measurements from PubChem BioAssay (NCATS).
Where “and” joins values, the source holds several entries; their conditions need not be identical. Identical values can stand only once. Results filed as inconclusive are left out. Where a call stands in place of a potency, no number is given. A number with no mark means an inactive call. Calls of active or inactive are those of the source. The call rests on the fitted dose curve; in most records, active means well fitted curve in the direction sought with a large enough effect; inconclusive means small, poorly fitted or top-dose-only effect, or another doubt; inactive means no such curve, though single readings can be large; an effect the other way counts as inactive or inconclusive.

Columns and labels:
[1] = Quantitative highthroughput screen to assess conditional lethalithy of NOMO1 cells grown in RPMI1640 with untreated serum (RPMI+s) (AID 1963876); conditions: NOMO1 AML cells in RPMI+serum, CellTiter-Glo viability, 48 h; series mostly up to 45.8 µM; further: nearly all actives have a fitted effect of over 35% in size
Outline: (§1)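 Each medium arm—HPLM with 10% dialyzed FBS, or RPMI1640 with 5 mM glucose and 10% untreated or dialyzed FBS—was screened against an 11-point, 3-fold compound titration for 48 h at 37 °C, with CellTiter-Glo luminescence as endpoint.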

[2] = Quantitative highthroughput screen to assess conditional lethalithy of NOMO1 cells grown in RPMI1640 with dialyzed fetal bovine serum (RPMI+ds) (AID 1963877); conditions: NOMO1 in RPMI+dialyzed FBS viability, ATP luminescence, 48 h; series mostly up to 45.8 µM; further: nearly all actives have a fitted effect of over 30% in size
Outline: as §1

[3] = Quantitative highthroughput screen to assess conditional lethalithy of NOMO1 cells grown in Human Plasma-Like Medium with dialyzed fetal bovine serum (HPLM+ds) (AID 1963878); conditions: NOMO1 AML cells in HPLM+ds, CellTiter-Glo viability, 48 h; series mostly up to 45.8 µM; further: nearly all actives have a fitted effect of over 35% in size
Outline: as §1

[4] = Quantitative highthroughput screen to assess conditional lethalithy of P12 Ichikawa cells grown in Human Plasma-Like Medium with dialyzed fetal bovine serum (HPLM+ds) (AID 1963879); conditions: ATP luminescence, 48 h; Potency: viability; series mostly up to 45.8 µM; further: nearly all actives have a fitted effect of over 35% in size
Outline: as §1

[5] = Quantitative highthroughput screen to assess conditional lethalithy of P12 Ichikawa cells grown in RPMI1640 with dialyzed fetal bovine serum (RPMI+ds) (AID 1963880); conditions: ATP luminescence, 48 h; Potency: P12-Ichikawa viability; series mostly up to 45.8 µM; further: nearly all actives have a fitted effect of over 35% in size
Outline: as §1

[6] = Quantitative highthroughput screen to assess conditional lethalithy of P12 Ichikawa cells grown in RPMI1640 with untreated serum (RPMI+s) (AID 1963881); conditions: ATP luminescence, 48 h; Potency: viability; series mostly up to 45.8 µM; further: nearly all actives have a fitted effect of over 35% in size
Outline: as §1

[7] = Quantitative highthroughput screen to assess conditional lethalithy of SEM cells grown in Human Plasma-Like Medium with dialyzed fetal bovine serum (HPLM+ds) (AID 1963882); conditions: SEM B-ALL cells in HPLM+ds, CellTiter-Glo viability, 48 h; series mostly up to 45.8 µM; further: nearly all actives have a fitted effect of over 35% in size
Outline: as §1

[8] = Quantitative highthroughput screen to assess conditional lethalithy of SEM cells grown in RPMI1640 with unreated serum (RPMI+s) (AID 1963883); conditions: SEM B-ALL cells, CellTiter-Glo viability, 48 h; series mostly up to 45.8 µM; further: nearly all actives have a fitted effect of over 35% in size
Outline: as §1

[9] = Quantitative highthroughput screen to assess conditional lethalithy of SEM cells grown in RPMI1640 with dialyzed fetal bovine serum (RPMI+ds) (AID 1963884); conditions: SEM B-ALL cells, RPMI+dialyzed FBS, CellTiter-Glo viability, 48 h; series mostly up to 45.8 µM; further: nearly all actives have a fitted effect of over 35% in size
Outline: as §1

[10] = Cellular viability qHTS for adrenocortical cancer (ACC) cell line SW-13 (AID 1963989); conditions: SW-13 ACC cells viability, CellTiter-Glo, 48 h; activity (max response): active compounds read low; further: nearly all actives have a fitted effect of over 65% in size;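 on activity (max response): cells grown in serum-free medium with ITS supplement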
Outline: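 Here, serum-free SW-13 cultures were dosed up to 46 uM. Following 48 h, ATP-dependent luminescence (CellTiter-Glo) reported viable cells, and logistic modeling produced IC50 values.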

[11] = Cellular viability qHTS for adrenocortical cancer (ACC) cell line NCI-H295R (AID 1963990); conditions: CellTiter-Glo ATP luminescence, 48 h; series mostly up to 46.1 µM; further: nearly all actives have a fitted effect of over 60% in size
Outline: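 Viability of NCI-H295R after 48 h of treatment (final up to 46 uM) measured through cellular ATP luminescence.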
Potency means the concentration at half of the fitted maximal effect.

Row | Compound | Potency [1] | Potency [2] | Potency [3] | Potency [4] | Potency [5] | Potency [6] | Potency [7] | Potency [8] | Potency [9] | Potency [10] | activity (max response) [10] | Potency [11]
1 | N#CC(c1ccnc(NCCc2cccnc2)n1)c1nc2ccccc2s1 (stereo unspecified) | inactive | inactive | inactive | inactive | inactive | inactive | inactive | inactive | inactive | 25.1 µM (active) | – | –
2 | O=C(Nc1ccc(F)c(C(F)(F)F)c1)Nc1nnc(-c2ccncc2)s1 | inactive | inactive | inactive | inactive | inactive | inactive | inactive | inactive | inactive | – | 4.96% | inactive
3 | O=C(O)c1cccc(-c2noc(-c3ccccc3F)n2)c1 | inactive | inactive | inactive | inactive | inactive | inactive | inactive | inactive | inactive | – | – | inactive
4 | NC(=O)c1ccc(I)c([N+](=O)[O-])c1 | inactive | inactive | inactive | inactive | inactive | inactive | inactive | inactive | inactive | – | 11.3% | inactive
5 | CCN(C(=O)c1c(O)c2c(Cl)cccc2n(C)c1=O)c1ccccc1 | 1.66 µM (active) | 2.64 µM (active) | 1.32 µM (active) | 3.32 µM (active) | 1.66 µM (active) | 2.35 µM (active) | 0.59 µM (active) | 0.332 µM (active) | 0.418 µM (active) | 7.94 µM (active) | – | –
6 | Cc1csc(NC(=O)c2sc3nc4c(c(C(F)(F)F)c3c2N)CCC4)n1 | inactive | inactive | inactive | inactive | inactive | inactive | inactive | inactive | inactive | – | -2.72% | inactive
7 | O=C(NC1CCOCC1)c1ccc(-c2cc(-c3cn[nH]c3-c3ccccn3)ccn2)cc1 | inactive | inactive | inactive | inactive | inactive | inactive | inactive | inactive | inactive | – | 6.28% | inactive
8 | COc1cccc(Nc2c(C(N)=O)cnc3c(C)cc(S(=O)(=O)c4cccc(C(=O)N(C)C)c4)cc23)c1 | inactive | inactive | inactive | inactive | inactive | inactive | inactive | inactive | inactive | – | – | inactive
9 | COC(=O)Nc1ccc(-c2nc(N3CCOCC3)c3cnn(C4CCN(Cc5cccnc5)CC4)c3n2)cc1 | 4.69 µM (active) | 1.87 µM (active) | 1.05 µM (active) | 5.9 µM (active) | 1.48 µM (active) | 0.469 µM (active) | 0.662 µM (active) | 0.296 µM (active) | 0.372 µM (active) | 12.6 µM (active) | – | 5.01 µM (active)
10 | Cc1cc(OCCCc2c(C(=O)O)n(Cc3cccnc3)c3c(-c4c(COc5ccc(N6CCN([S+](C)(=O)[O-])CC6)cc5)nn(C)c4C)cccc23)cc(C)c1Cl | inactive | inactive | inactive | inactive | inactive | inactive | inactive | – | 18.7 µM (active) | – | – | –
11 | Cc1ccc(NC(=O)c2cccc(N(C)C)c2)cc1NC(=O)c1ccc(O)cc1 | inactive | inactive | inactive | inactive | inactive | inactive | inactive | inactive | inactive | – | – | inactive
12 | CCOc1cc(N)c(Cl)cc1C(=O)NCC1CN(Cc2ccc(F)cc2)CCO1 (stereo unspecified) | inactive | inactive | inactive | inactive | inactive | inactive | inactive | inactive | inactive | – | -20% and -11.9% | inactive
13 | NC(=O)c1ccc(-c2nc(-c3ccc4c(c3)OCCO4)c(-c3ccccn3)[nH]2)cc1 | inactive | inactive | inactive | inactive | inactive | inactive | inactive | inactive | inactive | – | -9.07% | –
14 | CC1=C(CC(=O)O)c2cc(F)ccc2C1=Cc1ccc(S(C)=O)cc1 (stereo unspecified) | inactive | inactive | inactive | inactive | inactive | inactive | inactive | inactive | – | – | 10.2% | inactive
15 | c1ccc(CNc2nc(N3CCOc4ccccc43)nc3c2CCCC3)cc1 | inactive | inactive | inactive | inactive | inactive | inactive | inactive | – | inactive | – | – | –
16 | O=C(NCCCCN1CCOCC1)c1cc2ccccc2o1 | inactive | inactive | inactive | inactive | inactive | inactive | inactive | inactive | inactive | – | 10.7% | –
17 | COc1ccnc2[nH]cc(C(=O)C(=O)N3CCN(C(=O)c4ccccc4)C[C@@H]3C)c12 | inactive | inactive | inactive | inactive | inactive | inactive | inactive | – | inactive | – | – | –
18 | CC(C)(F)C[C@H](N[C@@H](c1ccc(-c2ccc(S(C)(=O)=O)cc2)cc1)C(F)(F)F)C(=O)NC1(C#N)CC1 | inactive | inactive | inactive | inactive | inactive | inactive | inactive | inactive | inactive | – | -2.64% | inactive
